# About 8,600 (12%) of roughly 69,000 compounds showed an effect of 50% or more. The full list was thinned out, with strong results kept by preference.
# Test system: Plasmodium berghei
# Experiment: Screen against P. berghei liver stage (PbLuc), transformed with Luciferase, at 10uM
# Assay type: functional, HepG2
# Conditions: tested at 10 uM
row,SMILES,INHIBITION [%]
1,COc1ccc2nc(CNC(=O)C3CC4(CCNCC4)CN3C)[nH]c2c1 (configuration not stated),18.6
2,Cc1nc2ccc(C(=O)N3CCN(CCO)[C@@H]4CS(=O)(=O)C[C@@H]43)cc2o1,22.3
3,CC(C)N(C)C(=O)C1=NOC2(CCN(C(=O)c3ccc(Cl)cc3)C2)C1 (configuration not stated),-6.53
4,O=C(CCCNCc1ccccc1)N1CCCn2cncc2C1,30.9
5,COc1ccc(-c2cnc(CN(CC(N)=O)C3CCCC3)o2)cc1,19.9
6,Cc1nc(-c2ccccc2)sc1CSCCC(N)=O,60.8
7,Cc1nnc([C@]23COC[C@H]2CN(Cc2nccs2)C3)o1,9.79
8,O=C(CN1CCCCC1Cn1cncn1)NCCc1ccsc1 (configuration not stated),-81.3
9,Cc1nc(CN(C)C2CCCN(Cc3noc(C4CC4)n3)C2)oc1C (configuration not stated),40.2
10,COCCN1C(=O)[C@]2(CC[C@@H]3CN(C(=O)NC4CCCC4)C[C@@H]32)N=C1C,20.2
11,CN(Cc1ccc(-n2cccn2)cc1)C(=O)CCC(F)(F)F,35.1
12,O=C(N1CCOCC1)N1CCc2ncnc(NC3CCC3)c2CC1,-2.35
13,COc1cc(CN2CCC3(CC2)[C@H](O)C[C@@H]3OCCO)ccc1F,51.1
14,CNS(=O)(=O)c1ccc(CN2CCN(Cc3ncccc3C)CC2)cc1,49.1
15,O=C(C1CCCC1)N1CCCC(c2nc(O)cc(-c3ccncc3)n2)C1 (configuration not stated),18.3
16,Fc1ccc(OCCNC2CCN(Cc3ccncc3)CC2)c(F)c1,61.3
17,CN1CCN(C(=O)c2cc3sccc3n2Cc2ccccc2)CC1,11.7
18,O=C(NCCCNc1ccc(C(F)(F)F)cn1)c1ccc(F)cc1,67.3
19,COc1cc(CN)c(OC)c2c1OCO2,-3.48
20,CN(C)C(=O)c1cnc2n1CCN(Cc1cccc(C#N)c1)C2,33.4
21,COc1cccc(CN(C)Cc2ccccc2C#N)c1OC,4.48
22,CNC(=O)Cc1ccc(NC(=O)NC(C)C(C)C)cc1 (configuration not stated),-9.48

row,SMILES,INHIBITION [%]
1,NC(=O)CN1CC2(CCC1=O)CCN(Cc1ccc(F)cc1Cl)CC2,31.7
2,COc1ncc(CN(CCCN2CCOCC2)Cc2ccc(C)o2)cn1,30.4
3,COc1ccccc1OCCCc1cncc(C(N)=O)c1,80.2
4,Cn1cnc2c1C(COCC1CCOCC1)CN(C(=O)C1CC=CC1)C2 (configuration not stated),45.1
5,CCCS(=O)(=O)NCc1nc(C)cc(N2CCCC2)n1,56.6
6,COCc1nnc(NC(=O)c2cn(C(C)C)c3ccc(OC)cc23)s1,-42.5
7,O=C(NCC1CC1)C1=NOC2(CCN(S(=O)(=O)Cc3ccccc3)C2)C1 (configuration not stated),22.5
8,O=C(CC1CCCCC1)N1CCN(C(=O)NCc2ccccn2)CC1,12.7
9,COc1ccc(CN2CCc3sccc3C2C)cc1CN1CCOCC1 (configuration not stated),52.7
10,c1ccn(Cc2noc3c2CN(Cc2ccsc2)CC3)c1,49.1
11,CCc1nc(CN2CCCC(NCc3cc(C)no3)C2)no1 (configuration not stated),29.5
12,CNC(=O)NC(=O)CSc1ccc2c(c1)CCC2,54.3
13,CSCc1cc(C(=O)NC2(C#N)CC2)ccc1F,32.3
14,c1cnc(N2C[C@H]3CCN(c4cccnc4)C[C@H]3C2)nc1,-0.113
15,CCc1cc(CN2CCCCC2c2ccc(F)cc2)on1 (configuration not stated),65.7
16,CN1CCN(C(=O)c2n[nH]c3c2CN(Cc2nccs2)CC3)CC1,-105
17,Cc1ccsc1CNC(=O)N1CCC(Cc2cnn(C)c2)C1 (configuration not stated),11.083
18,O=C(N[C@@H]1CN(Cc2ccoc2)C[C@@H]2CCCO[C@@H]21)C1CCC1,72
19,Cc1nc(-c2ccsc2)ccc1C(=O)NCCC1CCCO1 (configuration not stated),52.7
20,CSc1ccccc1NC(=O)N1C[C@@H](N(C)C)[C@H](c2ccc(C)cc2)C1,-5.38
21,O=C(NCc1cccnc1)N1CCc2ncnc(NC3CC3)c2CC1,4.98
22,Cc1nnc(N2C[C@H](Oc3ccccn3)[C@H]3OCCC[C@H]32)s1,-10.3

row,SMILES,INHIBITION [%]
1,CCc1nc(CN2CCCC(Nc3ncnc4ccsc34)C2)no1 (configuration not stated),88.5
2,OC1CN(c2nc3c(C(F)(F)F)cccc3s2)C1,-40
3,CN(C)Cc1cnc2n1CCN(C(=O)Cc1ccsc1)CC2,11.3
4,CCS(=O)(=O)N1CCCC2(CCCN2C(=O)c2cscn2)C1 (configuration not stated),4.02
5,Cc1nc(NC(=O)c2c(-n3cnnn3)sc3c2CCC3)sc1C,93.7
6,CCCC(=O)N1CCC(O)(Cn2c(CC)nc3ccccc3c2=O)CC1,41.5
7,Cc1cc(NC(N)=O)ccc1C(=O)N(C)C,61
8,Cc1nc(C(=O)N(CC(=O)N(C)C)CC(F)(F)F)c2ccccn12,53.3
9,Cc1cc(C)cc(OCn2ccc(C(=O)O)n2)c1,39.1
10,CN1CCOCC12CCN(c1nncs1)CC2,-7.24
11,CC(c1nc(-c2ccccc2)no1)N1CCc2c(ncn2C2CC2)C1 (configuration not stated),78.3
12,CN(C)c1nccc(N(C)Cc2ncnn2C)n1,32
13,O=C(CCNC(=O)c1ccoc1)Nc1c(F)cccc1F,-16.7
14,CCC(C)NS(=O)(=O)c1ccc(C(=O)N(C)C2(C#N)CCC2)cc1 (configuration not stated),46.3
15,COc1ccccc1C(=O)NCCCN1CCCC1C(=O)N(C)C (configuration not stated),-1.85
16,Cc1n[nH]c(C)c1CCNC(=O)C1CCCN(CC(N)=O)C1 (configuration not stated),74.4
17,COCc1nc(CNc2cccc(-c3ncon3)c2)cs1,-42.1
18,COC1C[C@@H]2CN(C(=O)c3[nH]nc4c3CCCC4)C[C@@H]2C1 (some centres not stated),24.8
19,Cc1nn(C)c(C)c1C1CCCN1C(=O)CCc1ccco1 (configuration not stated),-37.7
20,CC(Nc1cccc(CN2CCOC2=O)c1)C(=O)Nc1ccccc1 (configuration not stated),35.4
21,Cc1nc(C)n(CC2CCCN(Cc3nc(C4CC4)no3)C2)n1 (configuration not stated),60.6
22,CCc1noc(CN2CCCC(Cn3nc(C)nc3C)C2)n1 (configuration not stated),18.2

row,SMILES,INHIBITION [%]
1,CC(CNc1nccc(C(C)C)n1)Oc1cccnc1 (configuration not stated),24.3
2,COCCN(C)[C@@H]1c2ccccc2C2(CCNCC2)[C@H]1O,15.12
3,COC(=O)CNC(=O)c1scnc1C,2.93
4,Cc1oc(-c2ccco2)nc1CNC1CCCN(c2cccnn2)C1 (configuration not stated),-21.55
5,Cc1ccc(CNCC2CCCn3ccnc32)s1 (configuration not stated),43.7
6,Cc1cccc(S(=O)(=O)N2C[C@@H]3C[C@H](C(=O)N(C)C)[C@H](C2)O3)c1,42.3
7,Cn1ccc(CN2CCCC23CCN(Cc2nccn2C)CC3)n1,27.6
8,CCNC(=O)[C@@H]1C[C@H](N)CN1C(=O)Cc1cc(C)ccc1C,-1.91
9,COc1ccc(C2(C(=O)NCc3c(C)ncc4c3CCNC4)CC2)cc1,44.3
10,CC(NC(=O)c1ccc(=O)n(C)c1)c1ccc(OCC2CC2)c(F)c1 (configuration not stated),40.97
11,CC(CNC(=O)c1c[nH]nn1)Oc1cccc(Br)c1 (configuration not stated),-15
12,CO[C@@H]1CC[C@H]2[C@H]1OCCN2C(=O)c1ccc(C)nc1,67
13,CN1CCC(N(Cc2ccncc2)C(=O)COCC2CCCCO2)CC1 (configuration not stated),17.2
14,Cc1nnc([C@]23COC[C@H]2CN(Cc2cnn(C)c2)C3)o1,23.1
15,Cc1cnn(CC(=O)N2CCCN(c3ncccc3C#N)CC2)c1,-14.7
16,CC(NC(=O)Nc1nccs1)C(=O)NC1CCCC1 (configuration not stated),40.2
17,O=C(NCc1ccc(F)cc1)NCC1(N2CCOCC2)CCSC1 (configuration not stated),40.5
18,CN1C(=O)CC(c2ccccc2)C12CCN(CCO)CC2 (configuration not stated),-63.9
19,CC(C)CCN(C)Cc1ccccc1-c1nc(C(C)C)cc(=O)[nH]1,-6.83
20,O=C1CCC2(CCN(c3ncc(F)cn3)CC2)N1Cc1ccncc1,35.8
21,Nc1cccnc1N1CCC(C(F)(F)F)CC1,-22.5
22,O[C@H]1CN(CCCOc2ccccc2F)CC[C@@]12CCCO2,6.485

row,SMILES,INHIBITION [%]
1,Cc1cc(C)n(CCNc2ncnc3c2NC(=O)CN3)n1,44.1
2,CCOc1ccc(CCCC(=O)N2CCC(c3nnn[nH]3)CC2)cc1C,17.7
3,CCC(C)N(Cc1cnc(NCC(=O)O)nc1)Cc1ccsc1 (configuration not stated),41.3
4,CCSCCC(=O)Nc1ncn(Cc2ccccc2)n1,42
5,CC(C)Oc1ccc(NCc2ccc([S+](C)[O-])cc2)c(F)c1 (configuration not stated),93.1
6,CSCCCN1CCCC1c1noc(C(C)C)n1 (configuration not stated),1.18
7,O=C(O)c1cnc(-c2cccc3c2CCNC3)c(Cl)c1,2.15
8,CC(NC(=O)CCn1cncn1)c1nnc2n1CCCCC2 (configuration not stated),39.2
9,Cc1nc(NC2CC2)c2c(n1)c(C)nn2C,29.3
10,COC(=O)c1ccc(C(=O)N2CCCC(Nc3ccc(F)cc3)C2)cc1 (configuration not stated),-6.88
11,CCNC(=O)[C@@H]1C[C@H](NC(=O)c2ccc(C)s2)CN1Cc1ccc(C)o1,68.9
12,COc1ccc2c(c1)CCN2Cc1nc2c(cnn2C)c(=O)[nH]1,33.8
13,Cc1cc(CNC(=O)CCCN2CCCCC2)n(C)n1,73.6
14,O=C(CCCN1CCOCC1)N1CCCC(CO)(CC2CC2)C1 (configuration not stated),-4.21
15,CCn1cc(Cn2cc(Cl)c(N)n2)c(C)n1,-18.8
16,Cn1c(Cn2ccnc2)nnc1C1CCN(C(=O)c2ccccn2)CC1,5.41
17,Cc1cc(C)n(C2CCCN(C(=O)c3csc(C4CC4)n3)C2)n1 (configuration not stated),34.7
18,Cc1cc(NC(=O)C(C)Nc2cccc(COCc3ccco3)c2)no1 (configuration not stated),11.1
19,Cc1nc(NC2CCS(=O)(=O)CC2)cc(C2CCCNC2)n1 (configuration not stated),62.2

# — ChEMBL document CHEMBL4513216, “Probing the Open Global Health Chemical Diversity Library for Multistage-Active Starting Points for Next-Generation Antimalarials” (ACS Infect Dis, 2020)
